# Test results taken from PubChem BioAssay (Tox21).
# Inconclusive results are not listed. Calls of active or inactive are those of the source. Calls follow the shape of the dose curve; as a rule, active = well fitted inhibition curve with a large enough effect in the signal ratio in the repeat runs, with a control signal flat; inconclusive = weak or mixed curves, or effect the other way; inactive = flat fitted curve, though single readings scatter; the % refers to the signal ratio.
# Biological target: D(2) dopamine receptor (Homo sapiens) (UniProt P14416)
# Assay: Dopamine D2 receptor (DRD2) small molecule antagonists, cell-based qHTS assay (AID 1963595)
# Conditions: HEK293-DRD2 cAMP HTRF antagonist mode; series mostly up to 92.4 µM; activity change, negative = inhibition: at the top concentration
# In short: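 Readout: HTRF cAMP, cAMP-d2 competing with cellular cAMP for anti-cAMP cryptate, read after 1 h. Cells: DRD2-HEK293. Conditions: 0.1 mM Ro20-1724, 12 nM quinpirole, 200 nM NKH477, 30 min RT.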
# % is scaled to controls: 0 for no effect and ±100 for the full control effect; potency is read from the fitted curve at half-maximal effect.
# Chain of D(2) dopamine receptor (Homo sapiens) (P14416 whole entry, looked up): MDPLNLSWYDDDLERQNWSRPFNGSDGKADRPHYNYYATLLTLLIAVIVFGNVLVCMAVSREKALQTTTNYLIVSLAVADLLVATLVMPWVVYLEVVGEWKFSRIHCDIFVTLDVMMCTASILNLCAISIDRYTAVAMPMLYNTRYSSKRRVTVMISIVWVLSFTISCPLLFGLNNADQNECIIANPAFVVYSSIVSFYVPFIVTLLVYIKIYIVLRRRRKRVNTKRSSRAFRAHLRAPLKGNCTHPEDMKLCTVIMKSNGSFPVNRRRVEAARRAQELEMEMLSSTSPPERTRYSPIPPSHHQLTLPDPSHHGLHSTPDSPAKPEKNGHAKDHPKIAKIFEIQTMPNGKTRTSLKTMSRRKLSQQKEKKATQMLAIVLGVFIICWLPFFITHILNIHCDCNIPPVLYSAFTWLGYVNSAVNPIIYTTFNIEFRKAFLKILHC
Compound,"activity change, negative = inhibition",Potency
Cc1cc(C)c(NC(=O)CN(CC(=O)O)CC(=O)O)c(C)c1Br,2.54% [at 42.5 µM] (inactive),–
CC(=O)c1c(C)cc(C(C)(C)C)cc1C,-16.7% (inactive),–
O=C(O)Cc1c(Cl)ccc(Cl)c1Cl,5.74% (inactive),–
COc1ccc(C2C(=O)c3ccccc3C2=O)cc1,-0.926% [at 42.5 µM] (inactive),–
CCCCCc1ccco1,0.155% [at 42.5 µM] (inactive),–
O=c1cc(-c2ccccc2)oc2ccc3ccccc3c12,-0.856% (inactive),–
CN(CCOc1ccc(NS(C)(=O)=O)cc1)CCc1ccc(NS(C)(=O)=O)cc1,12.5% [at 42.5 µM] (inactive),–
CN(C)CCc1c[nH]c2ccc(C[C@H]3COC(=O)N3)cc12,-9.25% [at 42.5 µM] (inactive),–
CCOC(=O)COc1cc(-n2ncc(C(F)(F)F)c(C)c2=O)c(F)cc1Cl,5.24% (inactive),–
Oc1ccc(-c2ccc(O)cc2)cc1,-9.08% (inactive),–
CN1CCN(C2=Nc3ccccc3Sc3ccc(Cl)cc32)CC1,–,5.96 µM (active)
Cc1cccc([N+](=O)[O-])c1C(=O)O,-0.533% (inactive),–
c1ccc(C(O[C@H]2CCCN(CCc3ccc4c(c3)OCO4)C2)c2ccccc2)cc1,-10.1% [at 42.5 µM] (inactive),–
CCC(C)CCCC(C)(C)O (configuration not stated),5.92% (inactive),–
CCOc1ccc(NC(=O)OC(C)C)cc1OCC,0.548% (inactive),–
CC(C)C(=O)OCc1ccccc1,-1.36% (inactive),–

Compound,"activity change, negative = inhibition",Potency
C[C@@]12C(=O)OC(=O)[C@]1(C)C1CCC2O1,0.317% [at 42.5 µM] (inactive),–
CN(C)[C@@H]1C(=O)C(C(=O)NCN2CCCC2)=C(O)[C@@]2(O)C(=O)C3=C(O)c4c(O)cccc4[C@@](C)(O)C3C[C@@H]12 (some centres not stated),8.38% [at 42.5 µM] (inactive),–
CC(=O)OC1CCCCC1,-0.549% (inactive),–
CCCCCCCCOC(C)=O,-22.8% (inactive),–
CCOC(=O)C(C)(C)C,2.99% (inactive),–
CCCCCCCCN(C)CCCCCCCC,5.76% (inactive),–
COc1cc2nc(Cl)nc(N)c2cc1OC,9.96% [at 42.5 µM] (inactive),–
CCN(CC)c1ccc(C=O)cc1,1.13% (inactive),–
O=C1c2ccccc2C(=O)C1(O)O,-0.138% (inactive),–
COC[C@H](c1ccc(C(F)(F)F)cc1)N1CCN(C2(C)CCN(C(=O)c3c(C)ncnc3C)CC2)C[C@H]1C,0.0747% [at 42.5 µM] (inactive),–
CCOc1cccc(N)c1,0.378% (inactive),–
CCCCCCCCCCCC(C)=O,8.36% (inactive),–
CC(=O)Oc1ccc(C(C)=O)cc1,1.56% (inactive),–
CCOC(=O)CCC(=O)OCC,1.91% (inactive),–
C=CC(OCC)OCC,3.46% (inactive),–
CCCCCCCCCC(=O)OCC,1.37% (inactive),–
